Test results taken from the supplement of paper PMC11732987, “Enantioselective OTUD7B fragment discovery through chemoproteomics screening and high-throughput optimisation” (Communications Chemistry, 2025).

Assays:
Assay in all cases: log2 ratio of Biotin-Ahx-Ub-VS probe labelling (fragment/DMSO); higher = less target engagement (more negative = stronger competition), active = hit call of the paper (q ≤ 0.05, log2 ratio ≤ -1)
Details in all cases: compound concentration: 200 uM; treatment time: 3 h
USP34 = USP34 (UniProt Q70CQ2)
How it was run: (§1)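 Triplicate samples of HEK293T lysate, 495 µg each, received fragment at 200 µM or vehicle for 3 h, followed by Biotin-Ahx-Ub-VS (0.5 µM final) for 1 h. After NeutrAvidin enrichment of labelled DUBs and LysC/trypsin digestion, peptides were run by diaPASEF LC-MS/MS. The values are average log2 fragment/vehicle ratios from global-median-normalised Spectronaut label-free quantities, tested by unpaired t-test on proteins having ≥2 unique peptides.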

USP36 = biological target: T1, USP36 (UniProt Q9P275)
T1 sequence (whole entry): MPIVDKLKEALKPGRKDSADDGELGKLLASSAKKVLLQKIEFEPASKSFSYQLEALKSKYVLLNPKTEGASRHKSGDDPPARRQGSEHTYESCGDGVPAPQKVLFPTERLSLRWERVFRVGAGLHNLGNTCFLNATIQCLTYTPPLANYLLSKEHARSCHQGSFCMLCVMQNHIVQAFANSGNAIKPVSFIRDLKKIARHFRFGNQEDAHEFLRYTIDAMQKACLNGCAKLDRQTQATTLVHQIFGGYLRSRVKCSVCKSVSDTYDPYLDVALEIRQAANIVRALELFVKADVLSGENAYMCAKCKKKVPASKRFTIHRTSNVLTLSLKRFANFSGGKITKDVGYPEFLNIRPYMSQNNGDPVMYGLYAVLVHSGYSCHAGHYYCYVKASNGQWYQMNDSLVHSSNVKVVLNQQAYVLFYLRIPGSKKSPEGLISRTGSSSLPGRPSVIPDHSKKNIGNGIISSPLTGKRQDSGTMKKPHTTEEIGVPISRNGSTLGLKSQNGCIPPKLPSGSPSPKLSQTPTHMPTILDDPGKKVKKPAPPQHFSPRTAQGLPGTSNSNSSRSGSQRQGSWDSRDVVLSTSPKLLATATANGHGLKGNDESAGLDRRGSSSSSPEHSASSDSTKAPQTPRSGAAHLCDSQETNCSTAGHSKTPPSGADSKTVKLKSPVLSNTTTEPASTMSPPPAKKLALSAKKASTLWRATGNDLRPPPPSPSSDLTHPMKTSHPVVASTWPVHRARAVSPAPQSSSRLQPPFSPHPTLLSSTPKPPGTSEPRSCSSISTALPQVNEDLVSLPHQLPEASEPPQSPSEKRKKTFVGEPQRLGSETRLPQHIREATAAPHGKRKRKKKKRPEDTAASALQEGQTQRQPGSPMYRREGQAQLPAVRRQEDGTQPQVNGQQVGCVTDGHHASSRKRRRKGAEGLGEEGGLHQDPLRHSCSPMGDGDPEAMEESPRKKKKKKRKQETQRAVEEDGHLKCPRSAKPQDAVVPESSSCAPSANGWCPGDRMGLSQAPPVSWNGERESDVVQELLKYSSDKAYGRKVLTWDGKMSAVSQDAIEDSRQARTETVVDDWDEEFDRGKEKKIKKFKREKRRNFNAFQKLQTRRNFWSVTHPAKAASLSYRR
How it was run: as §1

USP38 = biological target: T2, USP38 (UniProt Q8NB14)
T2 sequence (whole entry): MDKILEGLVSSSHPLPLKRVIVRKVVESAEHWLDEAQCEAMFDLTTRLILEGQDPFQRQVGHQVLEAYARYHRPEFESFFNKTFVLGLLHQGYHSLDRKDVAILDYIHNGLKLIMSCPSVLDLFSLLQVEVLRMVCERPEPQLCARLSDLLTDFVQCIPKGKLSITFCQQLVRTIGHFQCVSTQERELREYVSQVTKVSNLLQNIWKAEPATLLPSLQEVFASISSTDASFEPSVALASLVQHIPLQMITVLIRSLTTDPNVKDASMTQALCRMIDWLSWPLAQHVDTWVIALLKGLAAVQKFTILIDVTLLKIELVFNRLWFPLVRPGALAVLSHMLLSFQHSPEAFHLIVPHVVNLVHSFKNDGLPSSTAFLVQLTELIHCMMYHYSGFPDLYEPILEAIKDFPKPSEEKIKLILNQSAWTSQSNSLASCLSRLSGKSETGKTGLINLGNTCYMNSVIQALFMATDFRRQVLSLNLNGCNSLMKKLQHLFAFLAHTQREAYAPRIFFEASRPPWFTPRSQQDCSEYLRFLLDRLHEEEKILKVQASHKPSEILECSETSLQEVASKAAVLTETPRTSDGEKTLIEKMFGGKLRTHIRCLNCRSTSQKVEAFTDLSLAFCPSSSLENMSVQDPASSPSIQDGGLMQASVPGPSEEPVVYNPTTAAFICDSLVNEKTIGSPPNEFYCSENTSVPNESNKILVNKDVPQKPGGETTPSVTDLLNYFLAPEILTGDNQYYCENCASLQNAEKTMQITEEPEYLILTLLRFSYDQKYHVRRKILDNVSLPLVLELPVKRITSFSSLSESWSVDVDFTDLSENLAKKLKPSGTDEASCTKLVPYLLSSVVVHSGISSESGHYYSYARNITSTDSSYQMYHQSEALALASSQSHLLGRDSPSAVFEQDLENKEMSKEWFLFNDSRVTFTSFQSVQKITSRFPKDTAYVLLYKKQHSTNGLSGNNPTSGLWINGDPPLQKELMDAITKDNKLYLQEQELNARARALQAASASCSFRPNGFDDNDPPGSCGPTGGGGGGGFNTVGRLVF
How it was run: as §1

USP39 = biological target: T3, USP39 (UniProt Q53GS9)
T3 sequence (whole entry): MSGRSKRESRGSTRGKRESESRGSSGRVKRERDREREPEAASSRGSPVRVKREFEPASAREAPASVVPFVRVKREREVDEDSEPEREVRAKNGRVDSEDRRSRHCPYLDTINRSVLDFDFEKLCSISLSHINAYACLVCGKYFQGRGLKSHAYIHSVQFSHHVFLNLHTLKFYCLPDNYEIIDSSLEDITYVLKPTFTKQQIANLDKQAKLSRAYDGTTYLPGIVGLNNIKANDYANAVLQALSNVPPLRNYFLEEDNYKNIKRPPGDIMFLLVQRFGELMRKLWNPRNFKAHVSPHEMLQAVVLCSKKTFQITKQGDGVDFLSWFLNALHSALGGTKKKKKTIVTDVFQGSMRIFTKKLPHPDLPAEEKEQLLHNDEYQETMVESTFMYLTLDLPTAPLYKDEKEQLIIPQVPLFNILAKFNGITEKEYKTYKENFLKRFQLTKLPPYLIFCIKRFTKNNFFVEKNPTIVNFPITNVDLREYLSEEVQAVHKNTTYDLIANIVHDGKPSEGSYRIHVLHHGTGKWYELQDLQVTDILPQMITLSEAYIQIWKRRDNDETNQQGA
How it was run: as §1

USP4 = biological target: T4, USP4 (UniProt Q13107)
T4 sequence (whole entry): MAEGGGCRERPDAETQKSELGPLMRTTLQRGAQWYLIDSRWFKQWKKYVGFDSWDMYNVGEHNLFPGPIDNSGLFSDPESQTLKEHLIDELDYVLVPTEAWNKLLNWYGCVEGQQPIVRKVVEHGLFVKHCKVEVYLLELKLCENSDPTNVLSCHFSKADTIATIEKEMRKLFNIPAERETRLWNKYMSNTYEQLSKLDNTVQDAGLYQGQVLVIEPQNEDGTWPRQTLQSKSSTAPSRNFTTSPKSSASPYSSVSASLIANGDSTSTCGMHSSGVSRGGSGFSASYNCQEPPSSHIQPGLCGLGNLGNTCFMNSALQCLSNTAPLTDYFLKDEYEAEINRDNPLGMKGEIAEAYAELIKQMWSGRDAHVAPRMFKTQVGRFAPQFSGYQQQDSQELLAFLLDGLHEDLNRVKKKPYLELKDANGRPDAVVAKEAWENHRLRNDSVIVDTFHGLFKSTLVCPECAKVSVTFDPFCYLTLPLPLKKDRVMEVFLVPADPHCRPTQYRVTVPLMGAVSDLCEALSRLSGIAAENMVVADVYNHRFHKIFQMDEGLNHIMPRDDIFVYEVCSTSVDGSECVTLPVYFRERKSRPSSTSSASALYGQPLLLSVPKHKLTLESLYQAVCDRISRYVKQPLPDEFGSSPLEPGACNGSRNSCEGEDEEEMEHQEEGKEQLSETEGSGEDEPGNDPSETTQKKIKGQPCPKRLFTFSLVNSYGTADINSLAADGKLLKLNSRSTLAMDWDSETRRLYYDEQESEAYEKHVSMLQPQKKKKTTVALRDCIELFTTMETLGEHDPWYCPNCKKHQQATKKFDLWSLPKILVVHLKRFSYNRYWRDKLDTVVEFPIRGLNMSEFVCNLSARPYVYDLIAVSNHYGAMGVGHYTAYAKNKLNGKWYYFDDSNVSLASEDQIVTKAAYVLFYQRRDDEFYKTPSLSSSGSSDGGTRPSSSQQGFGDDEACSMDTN
How it was run: as §1

Measured: log2 ratio of Biotin-Ahx-Ub-VS probe labelling

Chain of USP34 (Q70CQ2 whole entry, the tested form may be a part): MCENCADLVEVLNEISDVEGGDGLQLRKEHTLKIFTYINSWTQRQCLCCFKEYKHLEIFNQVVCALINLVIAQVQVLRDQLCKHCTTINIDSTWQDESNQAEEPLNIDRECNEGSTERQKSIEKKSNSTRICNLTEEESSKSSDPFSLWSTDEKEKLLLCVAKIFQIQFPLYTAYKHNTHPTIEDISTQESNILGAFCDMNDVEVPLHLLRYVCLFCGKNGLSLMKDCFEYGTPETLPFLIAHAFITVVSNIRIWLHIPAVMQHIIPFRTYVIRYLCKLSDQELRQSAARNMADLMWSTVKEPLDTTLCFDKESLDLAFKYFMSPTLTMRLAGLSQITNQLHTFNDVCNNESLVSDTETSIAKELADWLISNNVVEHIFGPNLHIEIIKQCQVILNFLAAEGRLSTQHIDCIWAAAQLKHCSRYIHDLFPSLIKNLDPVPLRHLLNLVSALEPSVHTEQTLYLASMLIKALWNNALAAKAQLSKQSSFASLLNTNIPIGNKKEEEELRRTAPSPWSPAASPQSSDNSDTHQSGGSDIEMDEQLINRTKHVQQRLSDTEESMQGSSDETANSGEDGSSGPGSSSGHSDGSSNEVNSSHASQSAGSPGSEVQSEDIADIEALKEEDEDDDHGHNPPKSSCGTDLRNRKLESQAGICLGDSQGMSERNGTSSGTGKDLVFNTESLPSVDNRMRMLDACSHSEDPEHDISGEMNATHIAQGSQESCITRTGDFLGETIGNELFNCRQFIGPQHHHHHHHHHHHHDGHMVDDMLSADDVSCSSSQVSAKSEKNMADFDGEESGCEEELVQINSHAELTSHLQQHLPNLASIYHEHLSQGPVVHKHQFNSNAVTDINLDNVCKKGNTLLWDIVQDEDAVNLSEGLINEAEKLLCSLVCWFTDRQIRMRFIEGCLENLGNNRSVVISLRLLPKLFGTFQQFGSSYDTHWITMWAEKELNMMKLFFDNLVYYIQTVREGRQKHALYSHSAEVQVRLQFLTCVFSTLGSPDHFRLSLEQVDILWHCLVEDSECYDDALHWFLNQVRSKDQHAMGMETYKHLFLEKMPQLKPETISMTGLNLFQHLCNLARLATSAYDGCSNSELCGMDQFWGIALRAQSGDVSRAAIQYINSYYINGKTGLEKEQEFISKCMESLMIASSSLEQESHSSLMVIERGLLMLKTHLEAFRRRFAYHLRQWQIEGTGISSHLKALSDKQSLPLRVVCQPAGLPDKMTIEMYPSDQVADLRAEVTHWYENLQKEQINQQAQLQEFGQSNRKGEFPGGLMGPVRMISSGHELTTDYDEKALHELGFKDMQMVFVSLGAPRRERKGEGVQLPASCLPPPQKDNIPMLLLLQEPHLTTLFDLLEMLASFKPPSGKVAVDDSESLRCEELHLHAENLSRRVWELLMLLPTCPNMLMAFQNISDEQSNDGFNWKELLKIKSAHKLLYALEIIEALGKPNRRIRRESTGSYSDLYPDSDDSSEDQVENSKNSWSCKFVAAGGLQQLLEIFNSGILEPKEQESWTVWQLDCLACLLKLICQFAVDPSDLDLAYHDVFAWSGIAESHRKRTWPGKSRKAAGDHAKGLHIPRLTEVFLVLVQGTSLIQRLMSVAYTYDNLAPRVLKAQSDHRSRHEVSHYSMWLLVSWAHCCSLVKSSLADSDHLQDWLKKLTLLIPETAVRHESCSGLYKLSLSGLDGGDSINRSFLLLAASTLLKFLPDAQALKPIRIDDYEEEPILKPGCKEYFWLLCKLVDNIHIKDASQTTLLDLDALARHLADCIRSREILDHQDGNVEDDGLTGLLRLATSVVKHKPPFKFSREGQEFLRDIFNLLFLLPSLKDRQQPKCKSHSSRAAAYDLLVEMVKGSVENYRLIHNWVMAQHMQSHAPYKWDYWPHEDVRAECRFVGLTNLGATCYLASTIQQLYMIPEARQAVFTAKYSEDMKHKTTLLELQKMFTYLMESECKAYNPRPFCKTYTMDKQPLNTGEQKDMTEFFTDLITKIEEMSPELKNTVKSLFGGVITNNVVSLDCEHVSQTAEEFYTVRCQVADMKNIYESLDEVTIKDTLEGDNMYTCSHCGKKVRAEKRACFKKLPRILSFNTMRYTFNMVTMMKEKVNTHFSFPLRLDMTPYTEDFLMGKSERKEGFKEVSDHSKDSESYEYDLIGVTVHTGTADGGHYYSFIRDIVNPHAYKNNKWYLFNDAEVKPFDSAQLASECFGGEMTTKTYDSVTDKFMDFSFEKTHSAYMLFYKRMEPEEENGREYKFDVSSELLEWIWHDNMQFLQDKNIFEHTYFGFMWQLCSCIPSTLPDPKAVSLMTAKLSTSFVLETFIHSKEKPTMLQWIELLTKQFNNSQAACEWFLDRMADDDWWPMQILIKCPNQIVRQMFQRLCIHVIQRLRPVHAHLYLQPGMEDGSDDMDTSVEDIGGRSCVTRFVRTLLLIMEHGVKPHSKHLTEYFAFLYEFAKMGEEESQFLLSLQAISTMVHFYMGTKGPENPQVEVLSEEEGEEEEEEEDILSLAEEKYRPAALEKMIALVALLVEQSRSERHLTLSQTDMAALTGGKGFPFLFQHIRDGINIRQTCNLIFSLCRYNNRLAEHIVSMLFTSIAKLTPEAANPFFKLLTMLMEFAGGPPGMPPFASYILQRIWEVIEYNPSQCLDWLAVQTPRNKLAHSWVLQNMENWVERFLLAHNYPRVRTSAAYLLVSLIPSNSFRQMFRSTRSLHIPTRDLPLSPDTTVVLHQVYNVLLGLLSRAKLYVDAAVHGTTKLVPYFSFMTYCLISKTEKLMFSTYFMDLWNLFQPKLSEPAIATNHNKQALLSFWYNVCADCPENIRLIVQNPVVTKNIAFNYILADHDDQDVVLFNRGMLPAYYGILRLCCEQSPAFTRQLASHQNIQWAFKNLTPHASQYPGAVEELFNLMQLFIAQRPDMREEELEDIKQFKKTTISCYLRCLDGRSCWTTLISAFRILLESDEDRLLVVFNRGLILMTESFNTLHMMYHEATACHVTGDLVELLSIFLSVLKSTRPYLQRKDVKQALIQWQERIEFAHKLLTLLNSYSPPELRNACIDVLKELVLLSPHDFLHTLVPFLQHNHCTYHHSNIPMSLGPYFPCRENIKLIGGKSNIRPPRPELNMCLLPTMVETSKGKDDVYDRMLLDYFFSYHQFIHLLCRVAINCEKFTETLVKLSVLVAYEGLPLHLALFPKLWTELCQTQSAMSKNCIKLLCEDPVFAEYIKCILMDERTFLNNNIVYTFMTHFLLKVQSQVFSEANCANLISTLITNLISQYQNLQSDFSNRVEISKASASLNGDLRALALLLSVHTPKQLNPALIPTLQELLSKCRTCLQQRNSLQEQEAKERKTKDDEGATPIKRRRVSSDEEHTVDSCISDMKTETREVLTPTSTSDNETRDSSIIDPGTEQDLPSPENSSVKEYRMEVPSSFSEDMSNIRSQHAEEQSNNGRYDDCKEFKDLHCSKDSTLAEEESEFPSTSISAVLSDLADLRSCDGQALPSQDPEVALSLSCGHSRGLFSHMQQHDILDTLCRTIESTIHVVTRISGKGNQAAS

Cc1ccc(C(=O)NCCNC(=O)CCl)cc1
inactive: USP34 -0.0636 | USP36 0.0541 | USP38 -0.00607 | USP39 -0.0936 | USP4 -0.258
